# In ChEMBL document CHEMBL2218924, “A broad activity screen in support of a chemogenomic map for kinase signalling research and drug discovery” (Biochem J, 2013):
# Assays:
# [1] = molecular target: T1, Ephrin type-B receptor 1 (Homo sapiens) (UniProt P54762); conditions: at 10 µM
# T1 sequence (whole entry): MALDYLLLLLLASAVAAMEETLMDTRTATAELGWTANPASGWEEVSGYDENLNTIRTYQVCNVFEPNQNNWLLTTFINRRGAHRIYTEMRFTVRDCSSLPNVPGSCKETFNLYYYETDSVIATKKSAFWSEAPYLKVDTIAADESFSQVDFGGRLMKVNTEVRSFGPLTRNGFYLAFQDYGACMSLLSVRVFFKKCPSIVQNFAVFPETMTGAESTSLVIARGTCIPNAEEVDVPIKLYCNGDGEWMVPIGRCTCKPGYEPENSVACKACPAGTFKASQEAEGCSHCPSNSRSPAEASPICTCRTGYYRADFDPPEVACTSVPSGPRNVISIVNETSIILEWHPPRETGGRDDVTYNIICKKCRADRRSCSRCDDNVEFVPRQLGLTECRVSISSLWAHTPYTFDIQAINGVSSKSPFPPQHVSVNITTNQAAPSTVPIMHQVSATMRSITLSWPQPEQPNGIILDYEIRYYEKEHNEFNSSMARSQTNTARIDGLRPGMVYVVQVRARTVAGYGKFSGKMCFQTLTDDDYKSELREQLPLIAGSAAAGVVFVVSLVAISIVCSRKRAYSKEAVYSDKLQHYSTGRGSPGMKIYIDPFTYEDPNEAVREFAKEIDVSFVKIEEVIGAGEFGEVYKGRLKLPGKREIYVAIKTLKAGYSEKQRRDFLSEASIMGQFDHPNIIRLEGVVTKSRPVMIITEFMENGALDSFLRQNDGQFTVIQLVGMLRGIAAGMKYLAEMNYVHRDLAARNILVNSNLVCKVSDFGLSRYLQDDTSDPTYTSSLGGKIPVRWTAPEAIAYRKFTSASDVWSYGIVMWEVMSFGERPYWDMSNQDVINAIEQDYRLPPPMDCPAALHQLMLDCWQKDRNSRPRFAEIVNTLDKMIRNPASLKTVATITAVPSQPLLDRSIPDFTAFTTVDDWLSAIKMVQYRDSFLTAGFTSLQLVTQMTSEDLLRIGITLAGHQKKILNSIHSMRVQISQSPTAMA
# [2] = molecular target: T2, Ephrin type-B receptor 2 (Homo sapiens) (UniProt P29323); conditions: at 1 µM
# T2 sequence (whole entry): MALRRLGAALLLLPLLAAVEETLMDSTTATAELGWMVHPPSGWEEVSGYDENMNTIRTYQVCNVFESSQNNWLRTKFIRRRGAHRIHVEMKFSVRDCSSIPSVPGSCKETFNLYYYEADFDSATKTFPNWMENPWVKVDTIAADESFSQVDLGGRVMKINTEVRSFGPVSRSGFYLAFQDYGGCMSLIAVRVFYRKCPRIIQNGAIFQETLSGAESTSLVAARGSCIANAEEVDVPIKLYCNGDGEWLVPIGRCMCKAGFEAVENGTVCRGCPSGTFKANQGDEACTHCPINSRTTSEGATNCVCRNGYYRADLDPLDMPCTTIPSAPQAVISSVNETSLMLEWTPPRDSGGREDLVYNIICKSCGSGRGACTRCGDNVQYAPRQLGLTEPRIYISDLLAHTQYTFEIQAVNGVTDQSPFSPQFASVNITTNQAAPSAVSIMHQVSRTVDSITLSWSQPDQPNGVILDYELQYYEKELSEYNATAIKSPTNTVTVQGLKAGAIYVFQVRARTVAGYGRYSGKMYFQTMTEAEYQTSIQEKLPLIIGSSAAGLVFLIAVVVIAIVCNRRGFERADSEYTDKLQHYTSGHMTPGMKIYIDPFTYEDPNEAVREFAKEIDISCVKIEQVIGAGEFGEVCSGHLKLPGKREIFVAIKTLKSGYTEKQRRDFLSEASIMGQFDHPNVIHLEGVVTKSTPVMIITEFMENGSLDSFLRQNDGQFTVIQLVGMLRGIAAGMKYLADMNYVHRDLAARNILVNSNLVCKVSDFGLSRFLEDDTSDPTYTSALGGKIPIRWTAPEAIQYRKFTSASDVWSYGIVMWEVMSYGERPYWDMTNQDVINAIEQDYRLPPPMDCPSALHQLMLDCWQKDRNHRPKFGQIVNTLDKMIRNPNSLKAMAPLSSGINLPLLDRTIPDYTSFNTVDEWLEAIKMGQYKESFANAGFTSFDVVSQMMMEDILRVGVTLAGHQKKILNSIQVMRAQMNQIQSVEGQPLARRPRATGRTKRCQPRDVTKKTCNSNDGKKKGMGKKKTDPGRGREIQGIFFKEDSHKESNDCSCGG
# [3] = molecular target: T2, Ephrin type-B receptor 2 (Homo sapiens); conditions: at 10 µM
# [4] = molecular target: T3, Ephrin type-B receptor 3 (Homo sapiens) (UniProt P54753); conditions: at 1 µM
# T3 sequence (whole entry): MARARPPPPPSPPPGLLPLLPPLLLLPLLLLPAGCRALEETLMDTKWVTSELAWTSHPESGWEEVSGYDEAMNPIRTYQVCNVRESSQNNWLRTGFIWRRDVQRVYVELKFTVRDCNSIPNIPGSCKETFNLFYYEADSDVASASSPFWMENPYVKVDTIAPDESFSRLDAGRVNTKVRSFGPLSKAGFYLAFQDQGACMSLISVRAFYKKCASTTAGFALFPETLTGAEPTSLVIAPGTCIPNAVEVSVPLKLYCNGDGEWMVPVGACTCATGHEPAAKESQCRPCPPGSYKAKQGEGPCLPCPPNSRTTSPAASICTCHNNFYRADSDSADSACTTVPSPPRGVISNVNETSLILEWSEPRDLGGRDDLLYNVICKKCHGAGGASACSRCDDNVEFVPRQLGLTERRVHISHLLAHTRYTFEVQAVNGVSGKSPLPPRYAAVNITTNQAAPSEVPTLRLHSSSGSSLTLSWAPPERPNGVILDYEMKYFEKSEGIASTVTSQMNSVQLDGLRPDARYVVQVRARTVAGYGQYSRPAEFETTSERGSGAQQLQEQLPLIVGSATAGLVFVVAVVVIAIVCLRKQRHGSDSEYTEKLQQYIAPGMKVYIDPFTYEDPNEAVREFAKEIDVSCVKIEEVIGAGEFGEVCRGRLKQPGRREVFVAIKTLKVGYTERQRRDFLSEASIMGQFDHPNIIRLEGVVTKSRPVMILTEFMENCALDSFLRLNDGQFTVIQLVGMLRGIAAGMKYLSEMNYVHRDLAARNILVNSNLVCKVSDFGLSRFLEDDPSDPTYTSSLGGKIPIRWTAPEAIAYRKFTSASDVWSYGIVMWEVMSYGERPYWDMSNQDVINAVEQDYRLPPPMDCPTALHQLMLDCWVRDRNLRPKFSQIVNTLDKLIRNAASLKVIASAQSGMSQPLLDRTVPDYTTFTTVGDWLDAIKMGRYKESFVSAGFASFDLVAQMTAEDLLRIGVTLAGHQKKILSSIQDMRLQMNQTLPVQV
# [5] = molecular target: T3, Ephrin type-B receptor 3 (Homo sapiens); conditions: at 10 µM
# [6] = molecular target: T4, Ephrin type-B receptor 4 (Homo sapiens) (UniProt P54760); conditions: at 1 µM
# T4 sequence (whole entry): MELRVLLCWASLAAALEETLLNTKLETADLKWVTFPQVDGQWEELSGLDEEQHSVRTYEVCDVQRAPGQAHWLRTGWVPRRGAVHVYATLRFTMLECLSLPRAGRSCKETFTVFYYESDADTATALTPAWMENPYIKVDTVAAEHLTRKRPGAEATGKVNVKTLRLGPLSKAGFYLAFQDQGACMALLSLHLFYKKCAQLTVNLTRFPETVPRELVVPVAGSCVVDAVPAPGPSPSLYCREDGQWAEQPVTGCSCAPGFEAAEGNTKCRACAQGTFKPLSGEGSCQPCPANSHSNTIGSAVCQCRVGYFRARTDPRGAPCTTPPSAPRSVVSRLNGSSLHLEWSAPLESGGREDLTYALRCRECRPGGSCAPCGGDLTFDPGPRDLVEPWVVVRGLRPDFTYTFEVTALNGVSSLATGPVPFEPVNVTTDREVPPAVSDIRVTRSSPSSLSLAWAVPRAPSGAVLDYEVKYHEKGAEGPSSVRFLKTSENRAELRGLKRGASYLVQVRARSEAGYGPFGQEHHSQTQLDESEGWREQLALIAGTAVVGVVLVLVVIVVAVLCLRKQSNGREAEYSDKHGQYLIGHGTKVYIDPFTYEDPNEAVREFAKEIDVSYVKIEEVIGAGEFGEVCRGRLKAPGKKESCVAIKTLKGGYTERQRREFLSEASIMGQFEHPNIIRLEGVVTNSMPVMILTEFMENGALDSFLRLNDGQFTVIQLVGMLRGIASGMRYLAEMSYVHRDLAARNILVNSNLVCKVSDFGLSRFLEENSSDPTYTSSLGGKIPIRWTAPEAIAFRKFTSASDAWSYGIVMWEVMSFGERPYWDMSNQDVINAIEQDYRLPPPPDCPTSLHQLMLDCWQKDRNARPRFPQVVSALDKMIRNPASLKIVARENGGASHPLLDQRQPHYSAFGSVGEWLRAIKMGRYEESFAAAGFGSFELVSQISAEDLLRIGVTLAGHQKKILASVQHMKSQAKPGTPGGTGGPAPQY
# [7] = molecular target: T4, Ephrin type-B receptor 4 (Homo sapiens); conditions: at 10 µM
# [8] = molecular target: Receptor tyrosine-protein kinase erbB-4 (Homo sapiens) (UniProt Q15303); conditions: at 1 µM
# Receptor tyrosine-protein kinase erbB-4 (Homo sapiens), sequence (Q15303 whole entry): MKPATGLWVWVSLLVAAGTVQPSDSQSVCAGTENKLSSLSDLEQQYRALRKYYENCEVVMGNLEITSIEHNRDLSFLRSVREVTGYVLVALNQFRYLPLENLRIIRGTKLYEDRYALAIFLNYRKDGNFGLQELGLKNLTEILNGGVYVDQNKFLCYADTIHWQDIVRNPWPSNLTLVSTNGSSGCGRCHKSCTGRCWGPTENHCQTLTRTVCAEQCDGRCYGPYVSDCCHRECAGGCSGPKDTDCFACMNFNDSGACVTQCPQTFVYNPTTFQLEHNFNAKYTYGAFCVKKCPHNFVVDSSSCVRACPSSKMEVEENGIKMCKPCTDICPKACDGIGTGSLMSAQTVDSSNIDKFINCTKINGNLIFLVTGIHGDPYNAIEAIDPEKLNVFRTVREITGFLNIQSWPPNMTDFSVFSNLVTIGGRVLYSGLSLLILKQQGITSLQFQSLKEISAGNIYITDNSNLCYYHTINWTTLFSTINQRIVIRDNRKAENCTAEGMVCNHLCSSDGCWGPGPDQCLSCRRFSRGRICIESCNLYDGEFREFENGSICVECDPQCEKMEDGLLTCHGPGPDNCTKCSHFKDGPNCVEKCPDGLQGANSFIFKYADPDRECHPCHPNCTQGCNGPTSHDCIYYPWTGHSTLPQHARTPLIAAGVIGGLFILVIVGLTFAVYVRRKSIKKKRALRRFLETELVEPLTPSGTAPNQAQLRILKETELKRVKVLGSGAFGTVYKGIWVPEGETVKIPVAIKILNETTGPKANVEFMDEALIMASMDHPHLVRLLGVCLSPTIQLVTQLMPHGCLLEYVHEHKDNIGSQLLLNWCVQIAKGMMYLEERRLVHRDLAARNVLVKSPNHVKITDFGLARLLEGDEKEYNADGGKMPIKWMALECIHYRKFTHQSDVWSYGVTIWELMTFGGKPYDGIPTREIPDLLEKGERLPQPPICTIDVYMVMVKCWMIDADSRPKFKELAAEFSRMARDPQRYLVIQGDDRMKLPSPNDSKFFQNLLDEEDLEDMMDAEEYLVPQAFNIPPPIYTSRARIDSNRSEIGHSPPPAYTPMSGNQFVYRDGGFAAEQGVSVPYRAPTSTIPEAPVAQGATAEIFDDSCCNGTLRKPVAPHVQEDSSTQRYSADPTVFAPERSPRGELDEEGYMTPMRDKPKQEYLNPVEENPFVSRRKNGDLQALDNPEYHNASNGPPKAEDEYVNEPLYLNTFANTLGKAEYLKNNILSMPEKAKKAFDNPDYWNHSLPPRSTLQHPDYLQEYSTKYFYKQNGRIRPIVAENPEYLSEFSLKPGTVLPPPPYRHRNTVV
# [9] = molecular target: Receptor tyrosine-protein kinase erbB-4 (Homo sapiens) (UniProt Q15303); conditions: at 10 µM
# [10] = molecular target: Focal adhesion kinase 1 (Homo sapiens) (UniProt Q05397); conditions: at 1 µM
# Focal adhesion kinase 1 (Homo sapiens), sequence (Q05397 2-1052 limits assumed): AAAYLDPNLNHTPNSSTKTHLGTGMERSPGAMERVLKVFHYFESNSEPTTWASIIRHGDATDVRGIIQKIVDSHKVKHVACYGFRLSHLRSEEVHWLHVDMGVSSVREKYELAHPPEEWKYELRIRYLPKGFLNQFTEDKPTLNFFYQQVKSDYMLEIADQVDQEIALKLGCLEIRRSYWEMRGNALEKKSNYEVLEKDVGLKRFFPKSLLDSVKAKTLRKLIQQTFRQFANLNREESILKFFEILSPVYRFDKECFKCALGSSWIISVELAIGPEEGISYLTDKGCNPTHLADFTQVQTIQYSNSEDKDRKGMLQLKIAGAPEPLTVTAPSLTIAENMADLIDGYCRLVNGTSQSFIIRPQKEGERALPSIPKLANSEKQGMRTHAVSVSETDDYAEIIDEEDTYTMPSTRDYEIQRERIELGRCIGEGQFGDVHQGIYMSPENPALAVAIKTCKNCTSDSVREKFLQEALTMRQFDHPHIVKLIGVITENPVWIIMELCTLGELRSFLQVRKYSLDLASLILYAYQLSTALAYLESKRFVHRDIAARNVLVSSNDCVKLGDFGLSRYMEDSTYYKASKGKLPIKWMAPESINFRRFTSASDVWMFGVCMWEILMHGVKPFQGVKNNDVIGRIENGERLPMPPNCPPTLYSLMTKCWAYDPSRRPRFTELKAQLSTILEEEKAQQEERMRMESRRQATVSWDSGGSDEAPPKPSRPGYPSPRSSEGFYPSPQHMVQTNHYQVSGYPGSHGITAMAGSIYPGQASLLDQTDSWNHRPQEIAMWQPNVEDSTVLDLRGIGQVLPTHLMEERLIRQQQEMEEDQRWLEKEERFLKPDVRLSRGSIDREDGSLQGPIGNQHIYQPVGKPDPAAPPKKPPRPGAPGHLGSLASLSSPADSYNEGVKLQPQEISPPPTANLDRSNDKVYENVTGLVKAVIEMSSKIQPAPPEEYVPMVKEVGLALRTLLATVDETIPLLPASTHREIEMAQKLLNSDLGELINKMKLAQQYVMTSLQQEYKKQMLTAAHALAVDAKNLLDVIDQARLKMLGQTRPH
# [11] = molecular target: Focal adhesion kinase 1 (Homo sapiens) (UniProt Q05397); conditions: at 10 µM
# [12] = molecular target: Fibroblast growth factor receptor 1 (Homo sapiens) (UniProt P11362); conditions: at 1 µM
# Fibroblast growth factor receptor 1 (Homo sapiens), sequence (P11362 22-822 limits assumed): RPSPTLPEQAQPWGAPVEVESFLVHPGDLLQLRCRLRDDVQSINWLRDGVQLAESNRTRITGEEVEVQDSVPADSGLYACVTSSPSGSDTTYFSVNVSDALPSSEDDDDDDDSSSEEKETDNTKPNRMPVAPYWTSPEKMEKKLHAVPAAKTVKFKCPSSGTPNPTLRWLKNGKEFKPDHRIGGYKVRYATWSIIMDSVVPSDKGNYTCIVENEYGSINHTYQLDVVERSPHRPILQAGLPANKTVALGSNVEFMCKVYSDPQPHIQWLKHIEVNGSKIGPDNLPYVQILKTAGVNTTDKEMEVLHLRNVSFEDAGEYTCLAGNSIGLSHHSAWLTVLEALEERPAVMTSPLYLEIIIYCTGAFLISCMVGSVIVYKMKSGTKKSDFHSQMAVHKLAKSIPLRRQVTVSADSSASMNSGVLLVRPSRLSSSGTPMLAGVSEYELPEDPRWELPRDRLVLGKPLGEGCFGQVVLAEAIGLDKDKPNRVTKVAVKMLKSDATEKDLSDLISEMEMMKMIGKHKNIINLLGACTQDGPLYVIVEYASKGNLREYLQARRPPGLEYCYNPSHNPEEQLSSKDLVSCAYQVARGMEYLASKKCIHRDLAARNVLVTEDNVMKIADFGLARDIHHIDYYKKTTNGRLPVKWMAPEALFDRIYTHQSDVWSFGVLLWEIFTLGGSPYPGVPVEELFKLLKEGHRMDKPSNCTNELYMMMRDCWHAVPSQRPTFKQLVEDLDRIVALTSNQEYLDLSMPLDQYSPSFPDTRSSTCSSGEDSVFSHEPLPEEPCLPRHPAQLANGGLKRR
# [13] = molecular target: Fibroblast growth factor receptor 1 (Homo sapiens) (UniProt P11362); conditions: at 10 µM
# [14] = molecular target: Fibroblast growth factor receptor 2 (Homo sapiens) (UniProt P21802); conditions: at 1 µM
# [15] = molecular target: Fibroblast growth factor receptor 2 (Homo sapiens) (UniProt P21802); conditions: at 10 µM
# [16] = molecular target: Fibroblast growth factor receptor 3 (Homo sapiens) (UniProt P22607); conditions: at 1 µM
# [17] = molecular target: Fibroblast growth factor receptor 3 (Homo sapiens) (UniProt P22607); conditions: at 10 µM
# [18] = molecular target: Fibroblast growth factor receptor 4 (Homo sapiens) (UniProt P22455); conditions: at 1 µM
# Fibroblast growth factor receptor 4 (Homo sapiens), sequence (P22455 22-802 limits assumed): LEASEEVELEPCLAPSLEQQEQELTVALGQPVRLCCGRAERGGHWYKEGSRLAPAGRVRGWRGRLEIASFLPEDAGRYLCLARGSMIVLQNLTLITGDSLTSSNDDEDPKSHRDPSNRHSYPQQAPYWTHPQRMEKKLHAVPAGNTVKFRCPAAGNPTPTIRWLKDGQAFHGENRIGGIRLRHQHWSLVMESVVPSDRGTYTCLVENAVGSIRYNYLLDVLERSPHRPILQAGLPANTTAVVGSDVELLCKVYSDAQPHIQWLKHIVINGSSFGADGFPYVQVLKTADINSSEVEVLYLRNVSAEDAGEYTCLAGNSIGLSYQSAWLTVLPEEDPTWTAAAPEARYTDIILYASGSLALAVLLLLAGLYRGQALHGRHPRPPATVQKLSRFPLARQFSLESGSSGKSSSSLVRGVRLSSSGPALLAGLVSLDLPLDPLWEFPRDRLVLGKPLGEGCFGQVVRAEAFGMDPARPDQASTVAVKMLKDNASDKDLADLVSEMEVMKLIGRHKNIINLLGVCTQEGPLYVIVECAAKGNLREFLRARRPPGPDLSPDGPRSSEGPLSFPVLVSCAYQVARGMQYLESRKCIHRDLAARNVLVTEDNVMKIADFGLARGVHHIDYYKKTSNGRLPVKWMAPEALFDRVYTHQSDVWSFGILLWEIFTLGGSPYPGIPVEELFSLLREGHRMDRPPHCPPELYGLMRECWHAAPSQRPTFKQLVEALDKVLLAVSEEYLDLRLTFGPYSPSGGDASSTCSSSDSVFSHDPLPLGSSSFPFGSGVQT
# [19] = molecular target: Fibroblast growth factor receptor 4 (Homo sapiens) (UniProt P22455); conditions: at 10 µM
# [20] = molecular target: Tyrosine-protein kinase Fer (Homo sapiens) (UniProt P16591); conditions: at 1 µM
# Tyrosine-protein kinase Fer (Homo sapiens), sequence (P16591 whole entry, looked up): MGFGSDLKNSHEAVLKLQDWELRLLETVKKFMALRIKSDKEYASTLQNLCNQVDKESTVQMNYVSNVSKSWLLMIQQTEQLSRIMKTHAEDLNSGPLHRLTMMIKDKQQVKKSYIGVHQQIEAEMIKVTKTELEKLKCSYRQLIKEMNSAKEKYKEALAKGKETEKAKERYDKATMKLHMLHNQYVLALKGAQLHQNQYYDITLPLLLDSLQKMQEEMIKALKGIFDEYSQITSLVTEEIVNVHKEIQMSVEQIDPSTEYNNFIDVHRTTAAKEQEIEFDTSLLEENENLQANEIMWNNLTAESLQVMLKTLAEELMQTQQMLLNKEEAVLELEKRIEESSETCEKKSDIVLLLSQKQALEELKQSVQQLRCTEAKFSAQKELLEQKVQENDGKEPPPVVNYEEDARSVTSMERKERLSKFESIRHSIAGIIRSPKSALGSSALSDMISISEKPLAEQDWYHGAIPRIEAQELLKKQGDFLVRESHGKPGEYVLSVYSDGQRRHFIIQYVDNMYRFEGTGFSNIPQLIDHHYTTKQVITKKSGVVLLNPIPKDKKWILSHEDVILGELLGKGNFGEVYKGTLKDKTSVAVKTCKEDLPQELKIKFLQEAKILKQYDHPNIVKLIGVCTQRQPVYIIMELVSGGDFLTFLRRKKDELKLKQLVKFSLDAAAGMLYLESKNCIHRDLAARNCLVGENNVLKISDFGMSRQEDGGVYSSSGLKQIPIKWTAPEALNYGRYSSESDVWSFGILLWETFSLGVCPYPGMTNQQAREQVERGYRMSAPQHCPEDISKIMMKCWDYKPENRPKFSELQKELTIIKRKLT
SMILES,residual activity [1] [%],residual activity [2] [%],residual activity [3] [%],residual activity [4],residual activity [5] [%],residual activity [6] [%],residual activity [7] [%],residual activity [8] [%],residual activity [9] [%],residual activity [10] [%],residual activity [11] [%],residual activity [12] [%],residual activity [13] [%],residual activity [14] [%],residual activity [15] [%],residual activity [16] [%],residual activity [17] [%],residual activity [18] [%],residual activity [19] [%],residual activity [20] [%]
Oc1ccc(Nc2nc(-c3ccc(Cl)cc3)cs2)cc1,78,108,109,88% (inactive),95,109,92,132,128,108,94,128,86,119,93,132,137,125,118,94
O=C1Nc2ccc(Br)cc2/C1=C\c1cc2c([nH]1)CCCC2,107,111,115,114% (inactive),117,118,132,109,106,78,58,81,81,63,53,–,–,–,–,119
Cc1cc(Nc2nc(-c3ccccc3)nc3ccccc23)n[nH]1,17,100,48,111% (inactive),–,75,20,106,45,36,7,4,2,24,2,34,4,106,72,43
Oc1c2ccccc2c2c3c(cccc13)N=N2,29,101,95,–,81,89,55,104,97,52,9,39,4,52,12,72,40,110,89,75
Oc1ccc(-c2nc(-c3ccc(F)cc3)c(-c3ccncc3)[nH]2)cc1,53,94,43,95% (inactive),117,103,41,114,72,117,113,112,41,115,87,121,88,114,96,102
CC(=O)c1ccc(N2CCOCC2)cc1O,101,–,106,105% (inactive),107,–,–,93,107,–,94,97,–,–,–,98,128,–,–,–
Nc1nc(Nc2ccc(S(N)(=O)=O)cc2)nn1C(=S)Nc1c(F)cccc1F,-1,–,–,–,–,30,4,105,96,20,-1,1,-1,1,-1,3,0,71,23,23
